# Source: PubChem BioAssay (NCATS)
# Records with an inconclusive call do not appear. Entries that show only a call come without a potency. The source made the active and inactive calls. Unless noted, calls come from the whole dose curve; as a rule, active = well fitted curve in the direction sought with a large enough effect; inconclusive = small, poorly fitted or top-dose-only effect, or another doubt; inactive = no such curve, though single readings can be large; an effect the other way counts as inactive or inconclusive.
# Key:
# [1] = AP1 Signaling Pathway (AID 357; active = well fitted curve in either direction with a large enough effect, not every such curve was filed as active;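 note: ME-180 reporter cells stimulated with EGF at its EC50 level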); details: ME-180 AP-1-bla reporter, EGF-induced, beta-lactamase ratio, 5 h; at 38 µM (top of the series)
# Procedure, shortened: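 AP-1-bla ME-180 cells, Opti-MEM + 0.5% dialyzed FBS, plated overnight 37 °C. Cpd titration + EC50 EGF, 5 h 37 °C. CCF4 2.5 h RT; ex 405, em 460/530 ratio → %activity, AC50.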
# [2] = molecular target: Cytochrome P450 1A2 (Homo sapiens) (UniProt P05177); experiment: p450-cyp1a2 (AID 410; calls by dose curve)
# Procedure, shortened: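 Luminescent demethylation readout: Luciferin-ME (100uM, equal to Km) turned over by 20nM CYP1A2 for 60 min at room temperature after NADPH regeneration addition, following 10 min compound preincubation. Normalization used 57 uM furafylline as full inhibition.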
# [3] = Stat Signaling Pathway (AID 446; active = well fitted curve in either direction with a large enough effect, not every such curve was filed as active;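 note: ME-180 cervical cancer cells given 40 pM IL-6 alongside compound; SIE-controlled beta-lactamase reporter measured as 460/530 nm FRET emission ratio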); details: ME-180 (cervical carcinoma) SIE beta-lactamase reporter, IL-6 stimulated, 5 h; at 38 µM (top of the series)
# Procedure, shortened: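 Normalization used AC90 stimulation (300 pM IL-6) and AC90 inhibition (125 nM pan-JAK inhibitor at 40 pM IL-6). The underlying signal is SIE-driven beta-lactamase in ME-180 cells after 5 h IL-6 exposure with compound.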
# [4] = molecular target: Glucocorticoid receptor (Homo sapiens) (UniProt P04150); experiment: GR-GFP Redistribution (AID 450;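 active = compounds whose dose series gives a full or clear partial fitted curve of increased nuclear translocation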; note: potency is the fitted concentration of half-maximal effect); details: U2OS GR-GFP nuclear translocation, laser cytometry, 2 h
# [5] = molecular target: Glucocorticoid receptor (Homo sapiens) (UniProt P04150); experiment: GR-EFC Redistribution (AID 451; calls by dose curve; note: potency is the fitted concentration of half-maximal effect); details: CHO-K1 GR-EFC translocation, beta-gal luminescence, 2 h
# Procedure, shortened: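 Translocation of GR-ED fusion to nuclear EA restores b-gal, read by luminescence after 1 h room-temperature detection. Engineered CHO-K1 biosensor cells, 1,000/well, exposed 2 h at 37 C to titrations up to 46 uM final.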
# [6] = molecular target: 3',5'-cyclic-AMP phosphodiesterase 4B (Homo sapiens) (UniProt Q07343); experiment: qHTS Assay for Inhibitors of PDE-IV (AID 607; active = well fitted activation curve with a large enough effect in the main read-out, with a control signal flat, not every such curve was filed as active)
# Procedure, shortened: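 HEK293 ACTOne cells with CNG channel (1000/well), endogenous PDE4; membrane potential dye, compounds up to 22.9 uM final. Fluorescence Ex 535/Em 590; RO 20-1724 (100 uM final) as reference.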
# [7] = molecular target: Guanine nucleotide-binding protein G(i) subunit alpha-1 (Homo sapiens) (UniProt P63096); experiment: qHTS Assay for Inhibitors of RGS12 GoLoco Motif Activity (Green Fluorophore) (AID 879);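 note: negative values mean loss of peptide binding seen as reduced polarization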
# Procedure, shortened: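 A drop in FITC polarization marked displacement of the FITC-tagged RGS12 GoLoco peptide (10 nM) from Gαi1 (50 nM). Compounds were incubated 10 min at room temperature in Tris pH 7.5 buffer containing 150 mM NaCl, 0.1 mM GDP and 0.05% NP40; unlabeled peptide titration served as control.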
# [8] = molecular target: Cytochrome P450 3A4 (Homo sapiens) (UniProt P08684); experiment: qHTS Assay for Activators of Cytochrome P450 3A4 (AID 885); note: nearly all actives have a fitted effect of over 65% in size
# Procedure, shortened: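 Human CYP3A4 dealkylates Luciferin-PPXE to luciferin, which luciferase detection converts to light. Substrate was at its KM (25uM), buffer 200mM KPO4, reaction 60 min at RT.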
# [9] = molecular target: Cytochrome P450 2D6 (Homo sapiens) (UniProt P10635); experiment: qHTS Assay for Inhibitors and Substrates of Cytochrome P450 2D6 (AID 891); note: potency is the fitted concentration of half-maximal effect; nearly all actives have a fitted effect of over 60% in size
# Procedure, shortened: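 Luminescent read-out of luciferin formed by 5 nM human CYP2D6 demethylating 30 uM Luciferin-ME EGE (Km level) over 60 min at room temperature after NADPH regeneration addition. Data normalized to full inhibition by 1.43 uM quinidine.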
# [10] = molecular target: Muscarinic acetylcholine receptor M1 (Rattus norvegicus) (UniProt P08482); experiment: qHTS Assay for Antagonists of Acetylcholine Muscarinic M1 Receptor: Measurement of IP-One Response (AID 944); note: potency is the fitted concentration of half-maximal effect; nearly all actives have a fitted effect of over 75% in size
# Procedure, shortened: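 IP1 accumulation measured via TR-FRET between d2-IP1 and Eu-cryptate anti-IP1 antibody after carbachol (200 nM, EC80) stimulation for 30 min; rat M1-transfected CHO cells received compound 10 min before agonist.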
# [11] = molecular target: Pyruvate kinase (Leishmania mexicana) (UniProt Q27686); experiment: qHTS Validation Assay for Inhibitors of Leishmania Mexicana Pyruvate Kinase (AID 945)
# Procedure, shortened: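 Eight-point qHTS titrations; enzyme 0.2 nM LmPYK (E451W mutant); substrates 0.5 mM PEP, 0.1 mM ADP; 7 mM MgCl2; 1 h room temperature; PKLight luminescence normalized to neutral control.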
# [12] = molecular target: Alpha-galactosidase A (Homo sapiens) (UniProt P06280); experiment: Counterscreen for Glucocerebrosidase Inhibitors: qHTS Assay for Human alpha-Galactosidase at pH 4.5 (AID 992)
# Procedure, shortened: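 Steps: enzyme (2 nM final), then compound across 0.7 nM to 77 uM, then 80 uM fluorogenic galactopyranoside substrate; incubate 20 min at room temperature; quench at pH 10; measure fluorescence at 365/440 nm.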
# [13] = molecular target: alpha-glucosidase (Oryza sativa, rice) (UniProt Q653V4); experiment: Counterscreen for Glucocerebrosidase Inhibitors: qHTS Assay for Rice alpha-Glucosidase at pH 5.0 (AID 997)
# Procedure, shortened: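 Endpoint fluorogenic assay at pH 5.0: compounds (0.7 nM to 77 uM) titrated against 4 nM rice enzyme and 400 uM 4-MU-alpha-glucoside for 20 min at room temperature; NaOH/glycine stop, read ex 365/em 440 nm, Hill-fitted AC50.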
# [14] = Validation of Assay for Modulators of Lamin A Splicing (AID 1459; active = well fitted curve in the direction sought with a large enough effect in the signal ratio; the % refers to the signal ratio;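 note: cells exposed to compound for two days before reading; ratio rise marks activators and ratio drop marks inhibitors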)
# Procedure, shortened: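 Splicing correction read as GFP (500-530 nm) over DsRed2 (575-640 nm) object intensity after 48 h compound exposure of reporter HeLa S3 clones (600 cells/well, 2% FBS medium); ancitabine and cycloheximide titrations, 0.5% DMSO as vehicle.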
# [15] = qHTS Assay for Lipid Storage Modulators (AID 1519; calls by dose curve); details: Drosophila S3 cells, BODIPY lipid droplet/cell ratio, laser cytometry, cells loaded with oleic acid
# Procedure, shortened: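 Cells seeded at 5,000 per well were treated with compounds over a concentration series and loaded with oleic acid (400 uM, as added). Lipid droplet fluorescence (488 nm excitation, 500-530 nm channel) was read by laser-scanning cytometry and normalized to 20 uM Triacsin C.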
# [16] = molecular target: DNA repair nuclease/redox regulator APEX1 (Homo sapiens) (UniProt P27695); experiment: qHTS Validation Assay for Inhibitors of the Human Apurinic/apyrimidinic Endonuclease 1 (APE1) (AID 1705;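 note: TAMRA fluorescence gain over two minutes as APE1 cuts a quenched THF abasic duplex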)
# Procedure, shortened: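 Activity read as rising fluorescence (598 nm emission, 525 nm excitation) from incision of a TAMRA/BHQ-2 duplex carrying a THF abasic site (50 nM). Compound and enzyme sat 15 min at RT before substrate start; signal change between first and third 60-s reads.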
# [17] = Counterscreen for APE1 Inhibitors: Fluorescent Dye Displacement Validation Assay (AID 1707)
# Procedure, shortened: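 Reaction mixture of 250 nM Thiazole Orange and 50 nM double-stranded abasic-site DNA was dispensed, compounds were pin-transferred, and fluorescence was read at endpoint (480 nm ex, 540 nm em). Reduced fluorescence indicated dye displacement by DNA binding.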
# [18] = molecular target: Endonuclease 4 (Escherichia coli (strain K12)) (UniProt P0A6C1); experiment: Counterscreen for APE1 Inhibitors: qHTS Validation Assay for Inhibitors of Endonuclease IV (AID 1708)
# Procedure, shortened: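 Incision of a double-stranded 50 nM TAMRA/BHQ-2 abasic substrate was followed kinetically (525/598 nm, reads every 60 s) after 15 min enzyme–compound preincubation with 2 nM EndoIV in pH 7.5 Tris buffer with MgCl2, DTT and Tween-20; concentration-response format.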
# [19] = qHTS for differential inhibitors of proliferation of Plasmodium falciparum line 7G8 (AID 1815);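 note: potency is the fitted concentration of half-maximal effect; parasite growth measured after three days of incubation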
# [20] = qHTS for differential inhibitors of proliferation of Plasmodium falciparum line D10 (AID 1877);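 note: parasites grown with compound for 72 h before DNA staining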
# [21] = qHTS for differential inhibitors of proliferation of Plasmodium falciparum line W2 (AID 1883); details: Potency: Plasmodium falciparum W2 proliferation inhibition;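 note: potency is the fitted concentration of half-maximal effect; parasites grown with compound for 72 h before lysis and staining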
# [22] = molecular target: Ferritin light chain (Equus caballus) (UniProt P02791); experiment: qHTS Validation Assay for Identification of Novel General Anesthetics (AID 2323)
# Procedure, shortened: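 Competitive displacement of the profluorescent anesthetic 1-AMA (50% saturated, PBS) from 10 uM apoferritin, 10 min, room temperature. Activity is normalized 380/535 nm fluorescence; concentration-response fitted with a four-parameter Hill equation.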
# [23] = molecular target: ATP-dependent DNA helicase Q1 (Homo sapiens) (UniProt P46063); experiment: qHTS Validation Assay for Inhibitors of RecQ-Like Dna Helicase 1 (RECQ1) (AID 2353)
# Procedure, shortened: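 RECQ1T1 50 nM; forked duplex (20 bp + 30-nt ss tails) 200 nM, ATP 2 mM final; pH 8.0, 2 mM MgCl2, 2.5 ug/ml poly(dI-dC); 15 min compound preincubation; discontinuous kinetic read over 2 h at RT.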
# [24] = Cytometric Cell-Based qHTS for Inhibitors of the mTORC1 Signaling Pathway in MEF (Tsc2-/-, p53-/-) Cells (AID 2660);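 note: percent of cells above a phospho-rpS6 to PI ratio cutoff in each well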
# Procedure, shortened: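 Tsc2-/-, p53-/- MEFs (empty vector) exposed to compound 24 h at 37 C, fixed, stained with Alexa-488 anti-phospho-rpS6 Ser235/236 and propidium iodide. Acumen laser scanning; phospho-S6/PI ratio thresholded against 7.5 nM rapamycin, reported as % positive cells.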
# [25] = High Content Imaging Cell-Based qHTS for Inhibitors of the mTORC1 Signaling Pathway in MEF (Tsc2-/-, p53-/-) Cells (AID 2666); details: at 38.3 µM (top of the series);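 note: percent of cells scored positive for phospho-rpS6 Ser235/236 immunostaining by imaging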
# Procedure, shortened: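 Tsc2-/-, p53-/- MEFs (empty-vector stable) grown in DMEM + 10% FBS were exposed to compounds for 24 hrs at 37 degree Celsius, fixed, and stained with Alexa-488 anti-phospho-rpS6 Ser235/236 plus Hoechst. Imaging gave the percentage of positive cells per well.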
# [26] = High Content Imaging Cell-Based qHTS for Inhibitors of the mTORC1 Signaling Pathway in MEF Cells (AID 2667);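 note: Tsc2-/- p53-/- MEFs stably re-expressing wild-type Tsc2 exposed 24 h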
# Procedure, shortened: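 Tsc2-/-, p53-/- MEFs stably re-expressing WT Tsc2, grown in DMEM + 10% FBS, were treated with compounds for 24 hrs at 37 degree Celsius, fixed, and stained with Alexa-488 phospho-rpS6 Ser235/236 antibody plus Hoechst; results given as % positive cells.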
# [27] = Cytometry Cell-Based qHTS for Inhibitors of the mTORC1 Signaling Pathway in MEF cells (AID 2668);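 note: Tsc2-/- p53-/- mouse embryonic fibroblasts stably re-expressing wild-type Tsc2; percent cells positive for phospho-rpS6 Ser235/236 relative to propidium iodide stain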
# Procedure, shortened: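 Phospho-rpS6 (Ser235/236) immunofluorescence over PI signal, scored as % positive cells using thresholds from 7.5 nM rapamycin and DMSO wells, after 24 h compound exposure of WT-Tsc2-rescued Tsc2-/-, p53-/- MEFs. PI cell count recorded for viability.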
# [28] = Validation screen for small molecules that induce DNA re-replication in MCF 10A normal breast cells (AID 463097); note: nearly all actives have a fitted effect of over 60% in size
# Procedure, shortened: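 Read-out is Hoechst total nuclear intensity by fluorescence scanning imager, flagging increased high-DNA-content nuclei. Compounds were incubated with MCF 10A cells for 48 hr (37 C, 5% CO2) before 40 min staining.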
# [29] = molecular target: Ubiquitin carboxyl-terminal hydrolase 2 (Homo sapiens) (UniProt O75604); experiment: qHTS Validation Assay for Inhibitors of Ubiquitin-specific Protease USP2a Using CHOP2 as the Reporter (AID 463106)
# Procedure, shortened: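 Readout was coupled fluorescence (Ex 485/Em 531 nm), read 60 min after adding 25 nM final Ub-CHOP2 and 25 nM reporter substrate. Beforehand, 10 nM final USP2 core had 30 min at RT with compound in pH 8.0 buffer. Curves were fitted after normalization to NEM and flagged for artifacts using time-zero reads.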
# [30] = molecular target: Tumor susceptibility gene 101 protein (Homo sapiens) (UniProt Q99816); experiment: qHTS Validation Assay for Iinhibitors of HIV-1 Budding by Blocking the Interaction of PTAP/TSG101 (AID 485342; calls by dose curve)
# Procedure, shortened: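 Fluorescence polarization of 50 nM FITC-PTAP peptide bound to 10 uM Tsg101 binding domain was read after 20 min room-temperature incubation with compounds, in 10 mM HEPES pH 7.5, 0.15 M NaCl, 0.01% Tween 20.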
# [31] = qHTS Validation Assay to Find Inhibitors of Chronic Active B-Cell Receptor Signaling (AID 485345; active = well fitted curve in the direction sought with a large enough effect in the main read-out, with a control signal flat, not every such curve was filed as active)
# Procedure, shortened: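 Read-out: ratio of filter-corrected green (IkappaBalpha fusion) to red (native) luciferase signal in doxycycline-induced TMD8 cells after 4 h at 37C. Titration spanned 46 uM–3 nM; Data were normalised to basal cells and 10 uM MG-132 wells.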
# [32] = molecular target: Beta-2 adrenergic receptor (Homo sapiens) (UniProt P07550); experiment: qHTS validation assay of beta-arrestin-biased ligands of beta2-adrenergic receptor (AID 485366)
# Procedure, shortened: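 qHTS, Tango cells, 1500 cells/well, DMEM + 1% FBS. Cpd 18 hr at 37 degrees C. Luciferin/ATP/CoA detection mix, 15 min RT, luminescence read. %Activity from corrected signal; CRC fit, curve class.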
# [33] = Quantitative high throughput screen for delayed death inhibitors of the malarial parasite plastid, 96 hour incubation (AID 488745); note: nearly all actives have a fitted effect of over 70% in size
# Procedure, shortened: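 Decreased firefly luciferase luminescence indicates inhibited growth of reporter-integrated P. falciparum after two generations (96 h, 37 C, 5% CO2). Infected erythrocytes at 0.1% parasitemia, 2% hematocrit, in Albumax-supplemented RPMI 1640.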
# Sequence of Glucocorticoid receptor (Homo sapiens) (P04150 whole entry, looked up, the tested form may be a part): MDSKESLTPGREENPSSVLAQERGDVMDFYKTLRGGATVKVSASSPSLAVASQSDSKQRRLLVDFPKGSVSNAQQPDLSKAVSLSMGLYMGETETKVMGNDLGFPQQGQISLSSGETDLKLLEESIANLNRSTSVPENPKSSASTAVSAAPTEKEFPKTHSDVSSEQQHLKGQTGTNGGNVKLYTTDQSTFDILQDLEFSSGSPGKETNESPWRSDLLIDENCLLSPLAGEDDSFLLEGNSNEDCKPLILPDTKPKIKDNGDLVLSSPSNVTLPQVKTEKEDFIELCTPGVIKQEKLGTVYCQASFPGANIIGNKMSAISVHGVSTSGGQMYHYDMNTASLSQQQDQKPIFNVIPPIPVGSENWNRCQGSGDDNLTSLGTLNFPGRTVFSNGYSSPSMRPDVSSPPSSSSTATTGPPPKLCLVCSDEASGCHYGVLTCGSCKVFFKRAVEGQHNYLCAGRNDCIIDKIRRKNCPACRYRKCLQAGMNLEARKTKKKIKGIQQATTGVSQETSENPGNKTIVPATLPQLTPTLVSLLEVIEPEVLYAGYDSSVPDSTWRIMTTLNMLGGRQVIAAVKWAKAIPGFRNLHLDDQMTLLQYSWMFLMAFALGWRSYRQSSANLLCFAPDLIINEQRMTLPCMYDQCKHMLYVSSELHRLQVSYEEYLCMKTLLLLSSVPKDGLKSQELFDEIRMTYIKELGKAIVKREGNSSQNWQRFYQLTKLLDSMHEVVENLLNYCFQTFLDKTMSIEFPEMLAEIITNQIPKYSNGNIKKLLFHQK
# Sequence of Ubiquitin carboxyl-terminal hydrolase 2 (Homo sapiens) (O75604 whole entry, looked up): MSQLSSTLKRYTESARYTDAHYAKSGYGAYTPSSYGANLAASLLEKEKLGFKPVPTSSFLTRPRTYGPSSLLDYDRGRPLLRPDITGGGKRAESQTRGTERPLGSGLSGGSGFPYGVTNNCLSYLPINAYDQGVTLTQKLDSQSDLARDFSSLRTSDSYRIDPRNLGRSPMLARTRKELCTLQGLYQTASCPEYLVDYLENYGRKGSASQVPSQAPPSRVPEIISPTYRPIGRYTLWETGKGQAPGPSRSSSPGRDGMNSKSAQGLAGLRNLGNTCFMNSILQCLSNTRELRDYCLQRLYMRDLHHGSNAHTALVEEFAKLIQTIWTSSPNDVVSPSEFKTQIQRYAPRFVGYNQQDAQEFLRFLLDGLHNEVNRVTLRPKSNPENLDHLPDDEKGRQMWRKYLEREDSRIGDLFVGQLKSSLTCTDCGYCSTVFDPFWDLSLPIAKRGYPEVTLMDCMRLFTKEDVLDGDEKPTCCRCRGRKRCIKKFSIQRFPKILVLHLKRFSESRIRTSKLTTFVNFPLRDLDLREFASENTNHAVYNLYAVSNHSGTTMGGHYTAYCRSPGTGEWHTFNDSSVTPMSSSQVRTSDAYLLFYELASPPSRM
# Sequence of Tumor susceptibility gene 101 protein (Homo sapiens) (Q99816 whole entry, looked up, the tested form may be a part): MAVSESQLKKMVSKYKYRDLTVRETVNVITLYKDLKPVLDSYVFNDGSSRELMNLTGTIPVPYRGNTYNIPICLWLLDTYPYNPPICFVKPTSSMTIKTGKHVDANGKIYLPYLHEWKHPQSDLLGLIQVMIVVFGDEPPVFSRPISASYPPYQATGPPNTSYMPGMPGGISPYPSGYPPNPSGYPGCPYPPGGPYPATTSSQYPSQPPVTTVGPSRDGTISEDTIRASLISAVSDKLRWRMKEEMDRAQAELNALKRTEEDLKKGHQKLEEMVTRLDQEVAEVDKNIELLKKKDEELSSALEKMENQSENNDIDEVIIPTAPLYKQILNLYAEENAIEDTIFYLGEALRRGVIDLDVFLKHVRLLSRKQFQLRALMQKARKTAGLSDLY
# Sequence of Beta-2 adrenergic receptor (Homo sapiens) (P07550 whole entry, looked up): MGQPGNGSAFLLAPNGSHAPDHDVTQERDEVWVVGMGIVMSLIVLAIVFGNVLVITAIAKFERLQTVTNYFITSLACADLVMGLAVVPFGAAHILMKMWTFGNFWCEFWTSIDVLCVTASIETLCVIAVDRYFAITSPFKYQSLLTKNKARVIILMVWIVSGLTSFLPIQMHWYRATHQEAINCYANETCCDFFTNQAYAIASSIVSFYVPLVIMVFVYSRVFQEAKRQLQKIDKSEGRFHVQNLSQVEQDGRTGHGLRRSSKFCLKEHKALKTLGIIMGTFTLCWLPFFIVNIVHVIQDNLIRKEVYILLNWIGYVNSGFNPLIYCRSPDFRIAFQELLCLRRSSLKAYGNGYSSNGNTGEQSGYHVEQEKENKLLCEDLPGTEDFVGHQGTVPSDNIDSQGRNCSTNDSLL
# Sequence of Ferritin light chain (Equus caballus) (P02791 2-175 limits assumed): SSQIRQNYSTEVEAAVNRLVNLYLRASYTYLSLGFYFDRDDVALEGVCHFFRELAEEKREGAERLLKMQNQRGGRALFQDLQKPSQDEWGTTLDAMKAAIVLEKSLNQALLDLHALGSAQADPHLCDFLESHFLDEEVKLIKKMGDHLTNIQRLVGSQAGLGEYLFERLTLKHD
# Sequence of Cytochrome P450 2D6 (Homo sapiens) (P10635 whole entry, looked up): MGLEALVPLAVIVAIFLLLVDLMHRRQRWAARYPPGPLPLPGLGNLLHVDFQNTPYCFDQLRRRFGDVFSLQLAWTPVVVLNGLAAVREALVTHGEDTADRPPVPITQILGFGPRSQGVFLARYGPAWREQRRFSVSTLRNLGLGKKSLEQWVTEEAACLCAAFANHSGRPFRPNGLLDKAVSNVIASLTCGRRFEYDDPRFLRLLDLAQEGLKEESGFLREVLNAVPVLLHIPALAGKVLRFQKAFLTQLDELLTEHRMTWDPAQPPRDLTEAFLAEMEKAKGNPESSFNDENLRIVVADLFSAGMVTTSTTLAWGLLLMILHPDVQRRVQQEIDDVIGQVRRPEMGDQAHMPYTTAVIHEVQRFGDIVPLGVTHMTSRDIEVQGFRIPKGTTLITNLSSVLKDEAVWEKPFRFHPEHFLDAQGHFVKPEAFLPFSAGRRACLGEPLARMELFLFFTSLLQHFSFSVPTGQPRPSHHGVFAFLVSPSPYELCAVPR
# Sequence of Cytochrome P450 1A2 (Homo sapiens) (P05177 whole entry, looked up): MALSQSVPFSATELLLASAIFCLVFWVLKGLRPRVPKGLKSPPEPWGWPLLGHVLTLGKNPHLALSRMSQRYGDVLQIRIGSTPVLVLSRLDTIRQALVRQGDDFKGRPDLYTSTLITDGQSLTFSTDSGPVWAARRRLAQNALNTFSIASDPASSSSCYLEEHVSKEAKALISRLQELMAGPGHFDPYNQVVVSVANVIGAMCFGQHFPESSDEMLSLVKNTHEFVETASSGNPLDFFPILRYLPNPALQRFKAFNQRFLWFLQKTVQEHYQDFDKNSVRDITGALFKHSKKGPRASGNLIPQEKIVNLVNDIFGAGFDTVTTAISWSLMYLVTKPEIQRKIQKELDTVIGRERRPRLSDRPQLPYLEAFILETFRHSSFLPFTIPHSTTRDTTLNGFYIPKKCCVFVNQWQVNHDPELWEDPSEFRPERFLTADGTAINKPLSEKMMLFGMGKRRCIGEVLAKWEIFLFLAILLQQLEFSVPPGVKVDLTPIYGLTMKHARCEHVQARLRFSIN
# Sequence of ATP-dependent DNA helicase Q1 (Homo sapiens) (P46063 whole entry, looked up): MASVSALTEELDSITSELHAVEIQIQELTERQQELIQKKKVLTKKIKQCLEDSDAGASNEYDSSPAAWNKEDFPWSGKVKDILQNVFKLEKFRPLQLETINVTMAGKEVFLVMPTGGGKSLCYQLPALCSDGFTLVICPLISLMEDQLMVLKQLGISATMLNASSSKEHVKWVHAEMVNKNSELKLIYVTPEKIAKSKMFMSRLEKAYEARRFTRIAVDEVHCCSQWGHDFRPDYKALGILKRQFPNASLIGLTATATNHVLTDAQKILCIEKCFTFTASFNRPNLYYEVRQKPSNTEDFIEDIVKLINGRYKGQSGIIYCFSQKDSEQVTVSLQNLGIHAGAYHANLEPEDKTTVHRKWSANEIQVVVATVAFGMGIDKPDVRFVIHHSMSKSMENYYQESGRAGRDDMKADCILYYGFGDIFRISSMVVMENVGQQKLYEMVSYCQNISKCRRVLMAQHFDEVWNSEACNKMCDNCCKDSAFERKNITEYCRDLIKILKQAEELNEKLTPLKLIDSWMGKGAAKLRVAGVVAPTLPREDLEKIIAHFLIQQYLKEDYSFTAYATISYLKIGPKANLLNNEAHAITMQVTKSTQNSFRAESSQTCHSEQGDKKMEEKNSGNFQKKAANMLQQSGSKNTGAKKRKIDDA
# Sequence of DNA repair nuclease/redox regulator APEX1 (Homo sapiens) (P27695 whole entry, looked up): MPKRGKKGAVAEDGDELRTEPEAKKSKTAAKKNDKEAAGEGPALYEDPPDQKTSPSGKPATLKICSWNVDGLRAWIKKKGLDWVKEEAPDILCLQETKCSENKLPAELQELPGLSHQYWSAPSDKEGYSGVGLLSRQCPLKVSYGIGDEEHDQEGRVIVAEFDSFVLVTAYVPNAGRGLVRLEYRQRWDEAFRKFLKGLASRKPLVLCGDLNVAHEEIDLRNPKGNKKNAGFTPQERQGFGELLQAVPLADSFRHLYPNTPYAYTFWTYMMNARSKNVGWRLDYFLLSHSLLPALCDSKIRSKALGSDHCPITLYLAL
# Sequence of Cytochrome P450 3A4 (Homo sapiens) (P08684 whole entry, looked up): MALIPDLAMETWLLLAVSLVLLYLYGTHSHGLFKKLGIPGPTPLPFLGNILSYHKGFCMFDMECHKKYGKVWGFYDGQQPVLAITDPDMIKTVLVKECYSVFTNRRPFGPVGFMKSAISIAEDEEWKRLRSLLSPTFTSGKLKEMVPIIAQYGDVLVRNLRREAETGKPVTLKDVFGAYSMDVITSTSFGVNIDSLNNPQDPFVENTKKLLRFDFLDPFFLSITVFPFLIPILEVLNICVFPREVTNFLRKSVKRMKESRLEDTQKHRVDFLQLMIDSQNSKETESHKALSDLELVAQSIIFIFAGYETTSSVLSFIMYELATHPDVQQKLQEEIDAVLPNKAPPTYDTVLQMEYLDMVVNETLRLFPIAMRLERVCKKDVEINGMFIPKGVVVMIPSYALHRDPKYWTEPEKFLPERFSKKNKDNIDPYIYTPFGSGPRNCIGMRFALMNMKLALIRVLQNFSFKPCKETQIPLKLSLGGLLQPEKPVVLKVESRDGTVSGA
structure (smiles),measurement,setting,value
C1CCC(N=C(NC23CC4CC(CC(C4)C2)C3)N2CCOCC2)CC1,"activity change, negative = inhibition",[1],8.68% (inactive)
same,Potency,[2],inactive
same,"activity, negative = inhibition",[3],17.1% (inactive)
same,Potency,[4],> 46 µM (inactive)
same,Potency,[5],> 46 µM (inactive)
same,Potency,[6],inactive
same,outcome,[7],inactive
same,Potency,[8],inactive
same,Potency,[9],0.631 µM (active)
same,Potency,[10],17.8 µM (active)
same,Potency,[11],inactive
same,outcome,[12],inactive
same,outcome,[13],inactive
same,outcome,[14],inactive
same,"activity change, negative = inhibition",[15]; at 57.5 µM (top of the series),1.57% (inactive)
same,max response,[15]; measured here: cell count channel max response,-18.7%
same,max response,[15]; measured here: lipid channel max response,-17.8%
same,Potency,[16],inactive
same,Potency,[17],inactive
same,Potency,[18],inactive
same,Potency,[19],7.94 µM (active)
same,Potency,[20],inactive
same,Potency,[21],7.08 µM (active)
same,outcome,[22],inactive
same,Potency,[23],inactive
same,outcome,[24],inactive
same,outcome,[25],inactive
same,Potency,[26],inactive
same,Potency,[27],inactive
same,Potency,[28],inactive
same,Potency,[29],inactive
same,outcome,[30],inactive
same,outcome,[31],inactive
same,outcome,[32],inactive
same,Potency,[33],inactive
